High-throughput results as filed in PubChem BioAssay.
Rows were chosen to be rich in hits. Some 9.9% of all compounds tested hit in one or more screens of this group.
Tau FP inhib = tau fibrillization inhibition (FP); P10636; K18 P301L tau heparin fibrillization, Alexa594 FP, 6 h; Potency, µM (series often up to 57.7 µM), for the others: at the top dose activity, negative = inhibition, usual class: inhibitors; 280,000 compounds, 0.39% hits; AID 1468; active means well fitted curve in the direction sought with a large enough effect; inconclusive means small, poorly fitted or top-dose-only effect, or another doubt; inactive means no such curve, though single readings can be large; an effect the other way counts as inactive or inconclusive; further: nearly all actives have a fitted effect of over 55% in size
Target sequence (P10636 561-689 P618L limits assumed): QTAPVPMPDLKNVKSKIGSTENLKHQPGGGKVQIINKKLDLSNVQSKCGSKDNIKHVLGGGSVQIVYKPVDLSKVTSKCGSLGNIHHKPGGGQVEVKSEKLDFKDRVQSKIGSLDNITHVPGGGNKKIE
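Read-out: fluorescence polarization of Alexa 594-labeled tau (0.24 uM), 555 nm excitation, 632 nm emission. Mixtures held 15 uM unlabeled K18 P301L, compound and 20 uM heparin, pH 7 acetate buffer, incubated 6 hr at 37 C.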
KDM4E inh = JMJD2E (human) inhibition; JMJD2E catalytic domain, FDH-coupled NADH fluorescence (FDH is formaldehyde dehydrogenase); Potency, µM (top dose mostly 57.1 µM), for the others: at the top dose activity change, negative = inhibition, usual class: inhibitors; 230,000 compounds, 1.6% hits; AID 2147;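 further: 0% = wells with enzyme and -100% = buffer wells without enzyme; nearly all actives have a fitted effect of over 50% in size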
Tau fluor counter = counter-screen for tau fibril formation inhibitors; tau K18 P301L Alexa594 fluorescence, heparin fibrillization; Potency, µM (series often up to 57.7 µM), for the others: at the top dose activity change, negative = decrease; 280,000 compounds, 0.93% hits; AID 1463; active means well fitted curve in the direction sought with a large enough effect; inconclusive means small, poorly fitted or top-dose-only effect, or another doubt; inactive means no such curve, though single readings can be large; an effect the other way counts as inactive or inconclusive; further: nearly all actives have a fitted effect of over 55% in size
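Human tau K18 P301L (15 uM unlabeled, 0.24 uM Alexa 594-labeled) in 100 mM sodium acetate pH 7 with 20 uM heparin, 6 hr at 37 C. ThT 30 uM added, 1 hr ambient; Alexa 594 FP and total fluorescence read at 555/632 nm.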
Tau fibril ThT = inhibitors of human tau fibril formation, thioflavin T binding; P10636; recombinant tau K18 P301L, heparin-induced fibrillization, ThT fluorescence; Potency, µM (top dose mostly 57.4 µM), without a hit: top-dose activity, negative = inhibition, usual class: inhibitors; 270,000 compounds, 2.1% hits; AID 1460; active means well fitted curve in the direction sought with a large enough effect; inconclusive means small, poorly fitted or top-dose-only effect, or another doubt; inactive means no such curve, though single readings can be large; an effect the other way counts as inactive or inconclusive; further: nearly all actives have a fitted effect of over 55% in size
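ThT emission at 510 nm, taken 1 hr after adding 30 uM dye, quantifies aggregates formed when 20 uM heparin acts on human tau K18 P301L for 6 hr at 37 C.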
HPGD inh = inhibitors of human 15-hydroxyprostaglandin dehydrogenase (HPGD); P15428; purified HPGD, NADH fluorescence kinetic, PGE2 substrate; Potency, µM, for inactives: at the top dose activity change, negative = inhibition, most hits filed as inhibitors; 150,000 compounds, 4.3% hits; AID 894
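20 nM HPGD preincubated 15 min at room temperature with compound in 50 mM Tris-HCl pH 8, 0.01% Tween 20. Started with 1 mM NAD+ and 30 uM prostaglandin E2; NADH fluorescence (360/450 nm) read 5 times over 30-s intervals, last minus first.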
ALDH1A1 block = ALDH1A1 (human) enzyme inhibition | 220,000 compounds, 7.3% hits | P00352 | Purified ALDH1A1, NADH fluorescence, propionaldehyde substrate | Potency, µM (highest dose often 75.3 µM), without a hit: top-dose activity, negative = inhibition, hits mostly inhibitors | AID 1030;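 further: plate controls were no enzyme wells and a reference inhibitor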
Target sequence (P00352 whole entry, looked up): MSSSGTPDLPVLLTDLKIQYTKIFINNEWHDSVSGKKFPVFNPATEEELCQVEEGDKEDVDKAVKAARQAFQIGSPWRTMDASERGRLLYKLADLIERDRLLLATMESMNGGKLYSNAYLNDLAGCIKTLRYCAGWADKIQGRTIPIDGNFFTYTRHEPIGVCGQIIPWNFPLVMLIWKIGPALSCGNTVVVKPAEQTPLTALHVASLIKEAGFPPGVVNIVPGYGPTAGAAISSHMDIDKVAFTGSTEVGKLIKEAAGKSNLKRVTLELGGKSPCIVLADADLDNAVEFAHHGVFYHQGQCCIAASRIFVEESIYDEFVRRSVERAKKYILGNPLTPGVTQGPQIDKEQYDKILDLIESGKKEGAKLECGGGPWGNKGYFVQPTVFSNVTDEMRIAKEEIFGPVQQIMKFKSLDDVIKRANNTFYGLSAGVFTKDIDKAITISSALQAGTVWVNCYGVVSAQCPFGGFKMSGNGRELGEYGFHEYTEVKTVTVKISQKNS
* = called active by the depositor; ? = inconclusive; . = no result shown; ! = a repeat was not active; [ ] = another dose, or the depositor's remark. Unless noted, the call rests on the fitted dose curve; in most records, active means well fitted inhibition curve with a large enough effect (not every such curve was filed as active); inconclusive means small, poorly fitted or top-dose-only effect, or another doubt; inactive means no such curve, though single readings can be large or run the other way. Unless noted, on the % scale 0 is the no-effect control and ±100 the full control effect; potency means the concentration at half of the fitted maximal effect.

SMILES | Tau FP inhib | KDM4E inh | Tau fluor counter | Tau fibril ThT | HPGD inh | ALDH1A1 block
CCCN1CCC(NC(=S)Nc2ccc([N+](=O)[O-])cc2)CC1 | -1.2% | -1.2% | -18.7% | -16.2% | . | 2.9%
O=C(CSc1nnc(CN2CCOCC2)n1-c1ccccc1)Nc1ccc(Cl)cc1 | 2.7% | 6.6% | -1.8% | 1.2% | -10.4% | 22.4µM*
Cc1ccc(S(=O)(=O)c2nc(-c3cccs3)oc2NCCCN(C)C)cc1 | 8.9% | -8.3% | -12.7% | -12.9% | -9.7% | -3.7%
Cc1ccc(-n2c(N)c(C(=O)N3CCCCC3)sc2=S)cc1 | 9.4% | -18.6% | -20.0% | ? | 10µM* | 10µM*
COC(=O)[C@@H]1C[C@H]1[C@@H](NC(=O)Oc1ccc(F)cc1)c1ccccc1 | 2.6% | 4.2% | -15.3% | ? | -6.3% | 7.94µM*
CC1=N/C(=C/c2cccnc2)C(=O)O1 | 3.8% | -3.5% | -4.0% | -4.9% | . | 10.2%
CC(Sc1nc2ccccc2[nH]1)C(=O)Nc1ccccc1F (centres undefined) | -8.1% | -15.0% | -15.1% | 2.0% | . | 11.9%
COc1ccccc1OCCCC(=O)Nc1ccc(N2CCOCC2)cc1 | -3.2% | -1.6% | -9.4% | ? | . | -5.6%
CC(C)CCSc1nnc(N)s1 | -5.1% | -5.8% | -14.3% | . | . | .
CC1=CC(=O)C2=C(C)CCC3C(C)C(=O)OC3C12 (centres undefined) | -2.7% | 0.8% | -5.6% | -3.6% | -0.8% | ?
O=C(O)CC(C(=O)O)N1C(=O)/C(=C/c2ccc(-c3nc4ccccc4s3)o2)SC1=S (centres undefined) | ? | 2.82µM* | -25.6% | 7.94µM* | 25.1µM* | 10µM*
Nc1ccc(-c2nc3ccc([N+](=O)[O-])cc3[nH]2)cc1 | 13.7% | -4.3% | ? | 12.6µM* | -5.3% | -4.0%
NC(=O)c1nsc(C(=O)N(CCc2ccccc2)C(C(=O)NC2CCCC2)c2ccco2)c1N (centres undefined) | -9.4% | ? | -17.8% | -16.3% | -20.9% | ?
Cc1nn(-c2ccccc2)c(Cl)c1/C=C1\SC(=S)N(CCCCCC(=O)O)C1=O | 20.1% | 0.6% | 4.6% | ? | . | .
CCSc1nnc(-c2cccs2)o1 | -1.5% | ? | -9.0% | -10.8% | -28.9% | -12.9%
COCCn1nnnc1CN(CCc1ccc(OC)c(OC)c1)Cc1cc2ccc(C)cc2[nH]c1=O | -3.3% | ? | -0.2% | ? | -14.4% | 11.2µM*
CCc1ccc(NS(=O)(=O)c2ccc3[nH]cc(C(=O)N4CCCCCC4)c(=O)c3c2)cc1 | -9.6% | . | ? | -11.7% | . | .
CCN(Cc1ccccc1)c1ccc(N=Nc2nn(C)c(C)c2[N+](=O)[O-])cc1 | ? | 7.5% | ? | 10µM* | -7.5% | -6.0%
COC(=O)C1=CO[C@@H](C)[C@H]2CN3CCc4c([nH]c5ccccc45)[C@@H]3C[C@H]12 | . | 12.6µM*! | . | . | -15.9% | 0.4%[20.9 µM]
COc1ccc2cc(CN(Cc3ccco3)C(=S)NCC3CCCO3)c(=O)[nH]c2c1 (centres undefined) | -4.3% | ? | 1.2% | 2.6% | . | ?
Cc1ccc(C(=O)Nc2ccc3c(c2)CCC3)o1 | -2.7% | 8.5% | -13.2% | ? | 22.4µM* | 17.8µM*
O=S(=O)(Nc1ccc(S(=O)(=O)N2CCCCC2)cc1)c1cccs1 | -2.7% | 4.6% | -7.5% | 7.2% | 9.5% | 12.6µM*
Cc1ccc(Cl)cc1N1CCN(C(=O)CSc2cc(=O)n(C)c3ccccc23)CC1 | -12.3% | . | -14.7% | -15.3% | . | .
COC(=O)c1ccc(NC(=S)NCCC2=CCCCC2)cc1 | ? | 12.4% | ? | 5.5% | -15.7% | ?
C[C@@]12CCC(=O)C=C1CC[C@H]1[C@H]3CC[C@](O)(C(=O)CO)[C@]3(C)CC(=O)[C@@H]12 | . | 2.7%[25.5 µM] | . | . | -3.1% | -0.3%[20.9 µM]
SMILES | Tau FP inhib | KDM4E inh | Tau fluor counter | Tau fibril ThT | HPGD inh | ALDH1A1 block
Cc1ccc(N=Nc2c(O)n(CN3CCOCC3)c3ccccc23)cc1 | -5.5% | -5.7% | -26.7% | ? | -3.9% | -3.8%
N#C/C(=C1\CCCN1)c1ccc2ccccc2n1 | -9.2% | -7.1% | -17.7% | -7.1% | -12.8% | 8.3%
O=[N+]([O-])c1cccc(C(=S)N2CCN(c3ccc(F)cc3)CC2)c1 | 2.8% | -17.1% | -29.7% | -10.9% | . | 22.4µM*
O=C(Nc1cccc(S(=O)(=O)N2CCOCC2)c1)c1cc2c(s1)CCC2 | -17.1% | -8.4% | ? | -15.7% | -9.1% | 3.16µM*
CC[n+]1ccccc1/C=C/Nc1ccccc1 | 2.1% | 17.8µM* | -6.7% | 5.4% | . | 6.5%
O=C(NC1CCN(C(=O)N2c3ccccc3Sc3ccccc32)CC1)c1ccccc1F | 9.6% | -13.5% | -27.6% | ? | -10.4% | 11.2µM*
O=C(c1cccc(COc2cccc3ccccc23)c1)N1CCCC1 | 0.7% | 0.5% | -10.2% | ? | 20µM* | -9.3%
CCOC(=O)c1ccc(NC(=O)CC2Nc3ccccc3NC2=O)cc1 (centres undefined) | -14.2% | . | ? | -16.0% | . | .
O=C(NCCOc1nc(N2CCOCC2)nc(N2CCOCC2)n1)Nc1ccccc1 | -0.6% | 5.1% | -5.3% | -8.3% | -7.7% | 4.2%
COc1cccc(-c2cc(C(F)(F)F)n3nc(C)c(-c4ccccc4)c3n2)c1 | -6.7% | . | -11.5% | -8.3% | . | .
C=C(C)CC(c1ccccc1)N(C(C)=O)c1ccco1 (centres undefined) | -5.2% | -31.5% | 4.5% | 0.7% | . | 2.9%
Cc1cc(Cl)ccc1OCc1n[nH]c(=S)n1C1CCCCC1 | 0.0% | -6.2% | ? | ? | 5.01µM* | ?
Cc1nn(-c2ccccc2)c(Cl)c1/C=N/NC(N)=O | -4.1% | 5.5% | -4.2% | . | . | .
Cc1cc(Cn2cnc3c2C[C@@H](C(=O)O)N(C(=O)C(c2ccccc2)c2ccccc2)C3)ccc1N(C)C | 0.8% | ? | 6.3% | -8.8% | -7.5% | ?
COc1ccc(S(=O)(=O)N2CCOCC2)cc1NC(=O)CSc1n[nH]c(C(C)C)n1 | 3.7% | 2.1% | 0.8% | -0.4% | . | 25.1µM*
COc1ccc(S(=O)(=O)Nc2cc(S(=O)(=O)c3ccccc3)c(O)c(C)c2C)cc1 | -8.6% | . | 3.3% | 13.8% | . | .
CCc1ccc(-n2c(=O)c3c(C)c(C)sc3n(CC(=O)NCC3CCCO3)c2=O)cc1 (centres undefined) | -6.1% | 3.9% | -11.7% | -4.4% | . | 7.6%
S=c1[nH]nc(-c2cccnc2)n1/N=C/C=C/c1ccccc1 | -2.4% | ? | 2.1% | -7.3% | 12.6µM* | -15.7%
OC[C@H](S)CS | . | . | . | . | -10.0% | 0.1µM*
C/C(=N\Nc1nc(C)c(C)s1)c1ccc([N+](=O)[O-])cc1 | 9.1% | 1.3% | ? | 14.1µM* | . | 12.6µM*
COC(=O)c1cccc(NC(=O)CSc2nnnn2C)c1 | 7.5% | 3.9% | 2.0% | -4.4% | -9.4% | 14.1µM*
C=CCn1cccc(/C=C/C(=O)c2ccc(C(C)(C)C)cc2)c1=S | 15.8% | -5.9% | -11.0% | 20µM* | -20.9% | ?
